Measured values: the supplement of paper PMC12636033
± gives the standard deviation of the averaged measurements. In all, about 33,000 sequences were measured (“E-score (rank enrichment, -0.5 to 0.5)”: median about -0.0068, highest 2% from about 0.24 on). The list comes from a sample in which the highest values are over-represented; it also holds similar and randomly drawn sequences.

Each sequence was assayed on muMax20 (Max(13-93) K31hArg/K57hArg, M65Nle) (assay: PBM 8-mer E-score (E-score (rank enrichment, -0.5 to 0.5)); higher = stronger preferential binding).
Experimental: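 Protein binding microarray (universal PBM chip covering all 10-mers in fixed probe flanks) with chemically synthesized human Max(13-93) bHLH-LZ analogs (not full-length Max) bearing noncanonical residues (hArg, Tha, Aib, Nle at 65) and aromatic Cys staples. Read-out per 8-mer (and its reverse complement): E-score (rank-based enrichment, -0.5 to 0.5) and Z-score of median probe intensity.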

Row | Sequence | PBM 8-mer E-score
1 | ATCGGACG | -0.0422 ± 0.092
2 | CAACTGCC | 0.0721 ± 0.014
3 | ATAAATAG | 0.167 ± 0.075
4 | CCTTTCAC | 0.116 ± 0.056
5 | CTTGAAAA | 0.117 ± 0.035
6 | CAAGCGCA | 0.284 ± 0.019
7 | CTAATGTA | 0.1481 ± 0.0014
8 | AGGTTAGG | 0.0305 ± 0.073
9 | AGTGTAGG | 0.0989 ± 0.087
10 | TACGATAA | 0.247 ± 0.0037
11 | ACCCACGT | 0.341 ± 0.11
12 | CTGTGGGA | -0.0483 ± 0.025
13 | AGAATACC | 0.142 ± 0.0044
14 | AAAAGCTA | 0.123 ± 0.0035
15 | ACCTATGA | -0.136 ± 0.034
16 | ATAACTAA | 0.245 ± 0.0085
17 | AGTTATAT | 0.244 ± 0.012
18 | CCTGTGAC | -0.0438 ± 0.0042
19 | ACACGCGA | 0.15 ± 0.0033
20 | GGGCTTGA | -0.165 ± 0.025
21 | ATGAATTG | 0.179 ± 0.062
22 | CGCGGGTA | -0.0475 ± 0.074
23 | ATCGGTGC | -0.0954 ± 0.028
24 | ACCACATC | -0.0454 ± 0.028
25 | GGACGTGA | -0.122 ± 0.048

Row | Sequence | PBM 8-mer E-score
26 | AATCACCA | 0.133 ± 0.014
27 | TCGTGTAA | 0.13 ± 0.07
28 | AGTACTAG | 0.029 ± 0.019
29 | AAGGCGGA | -0.113 ± 0.044
30 | CTAAGGTA | 0.0373 ± 0.061
31 | ATACTATA | 0.156 ± 0.08
32 | TTAATAAA | 0.238 ± 0.028
33 | GCATGTTA | 0.116 ± 0.14
34 | CACATGTA | 0.347 ± 0.045
35 | CCAAGTGA | -0.0263 ± 0.0041
36 | CATCCGGA | -0.0933 ± 0.064
37 | GAACGCCA | -0.206 ± 0.021
38 | AGCATTAG | 0.142 ± 0.042
39 | GACACCAA | -0.0812 ± 0.037
40 | ATATGGTA | 0.217 ± 0.0028
41 | GAAAAAAC | 0.178 ± 0.042
42 | ACAGGTGA | 0.264 ± 0.062
43 | ATCAAACA | 0.29 ± 0.056
44 | CGAATTTC | 0.0312 ± 0.1
45 | AGTGAGGG | -0.0244 ± 0.062
46 | CCACAACA | -0.0271 ± 0.0066
47 | TTAAGGAA | 0.0354 ± 0.0092
48 | CAATTTGG | 0.0732 ± 0.059
49 | AGGCATGC | 0.121 ± 0.03
50 | CCTCCCTA | -0.153 ± 0.075

Row | Sequence | PBM 8-mer E-score
51 | CATATGTA | 0.257 ± 0.061
52 | AATCAGCC | -0.00374 ± 0.048
53 | AATACACA | 0.308 ± 0.05
54 | CTATAAGA | 0.0354 ± 0.00038
55 | ATCCTAGG | -0.193 ± 0.037
56 | AACAAATC | 0.243 ± 0.016
57 | CTACAAAA | 0.0991 ± 0.063
58 | GTTTTCGA | -0.0225 ± 0.1
59 | ATAGCAAC | 0.0478 ± 0.052
60 | CGGCGACC | -0.159 ± 0.097
61 | CCCATGCA | 0.133 ± 0.01
62 | CTCGGTCC | -0.2695 ± 0.0006
63 | ACATGTTG | 0.271 ± 0.022
64 | AACATGCA | 0.206 ± 0.1
65 | CCGAAAGG | -0.0656 ± 0.13
66 | AGGCGCAA | -0.0721 ± 0.067
67 | GATAACGC | 0.105 ± 0.11
68 | CCAATAAG | -0.0178 ± 0.017
69 | ACTATTAG | -0.0835 ± 0.051
70 | GAGATTGC | -0.148 ± 0.0026
71 | CCATGGTC | -0.1574 ± 0.0011
72 | GCTAATCA | -0.0154 ± 0.012
73 | AGTCCTAG | -0.0808 ± 0.069
74 | ATGCCAAA | 0.111 ± 0.027
75 | CAAGAAAA | 0.0576 ± 0.13

Row | Sequence | PBM 8-mer E-score
76 | TGAACAAA | 0.00782 ± 0.029
77 | AAAATTTT | 0.305 ± 0.019
78 | ATATGTGG | 0.261 ± 0.098
79 | TAATCACA | 0.264 ± 0.042
80 | AACTTCTC | -0.0128 ± 0.016
81 | ATAATACC | 0.261 ± 0.049
82 | ATCCTCAT | -0.11 ± 0.076
83 | ACAATAAC | 0.191 ± 0.0039
84 | ATTTCAAA | 0.252 ± 0.0095
85 | ACGTGTGG | 0.227 ± 0.071
86 | CGGTTCCA | -0.282 ± 0.0036
87 | AGTCCTGA | -0.233 ± 0.16
88 | AGCATTAT | 0.262 ± 0.048
89 | ACATCTAG | -0.0494 ± 0.021
90 | CATTACAA | 0.184 ± 0.097
91 | CCACGTCC | -0.0476 ± 0.004
92 | ACACAAAG | 0.23 ± 0.078
93 | GTGTTTGA | 0.241 ± 0.042
94 | ACCACGTG | 0.477 ± 0.026
95 | GAAACAAC | 0.00284 ± 0.071
96 | GATTAATA | 0.314 ± 0.062
97 | CGACAGCG | -0.213 ± 0.1
98 | ATAATTAG | 0.223 ± 0.1
99 | CCTAAATA | 0.123 ± 0.022
100 | GACGCTAA | -0.13 ± 0.072

Row | Sequence | PBM 8-mer E-score
101 | ACCATATC | 0.0503 ± 0.19
102 | CTGTGAAA | 0.0471 ± 0.025
103 | GTGACAAA | 0.0325 ± 0.033
104 | AGAAACCC | 0.0541 ± 0.034
105 | AAGGATAC | -0.00358 ± 0.02
106 | GATAGCAC | 0.0754 ± 0.042
107 | TATATAAA | 0.304 ± 0.05
108 | AAGTGATG | 0.129 ± 0.12
109 | GATTAATC | -0.0526 ± 0.063
110 | ACGTATCG | -0.00982 ± 0.017
111 | ACATAAGA | 0.174 ± 0.014
112 | TCACTACA | 0.0656 ± 0.0014
113 | CTCTGCGA | -0.167 ± 0.1
114 | ATGGGATC | 0.0291 ± 0.075
115 | GAGTCCAA | -0.159 ± 0.12
116 | ATCCCCGG | -0.16 ± 0.024
117 | ATATTACC | 0.244 ± 0.0062
118 | GGATGGGA | 0.00739 ± 0.13
119 | GATACGCC | -0.108 ± 0.043
120 | GTTGAACA | 0.031 ± 0.035
121 | AAATATAT | 0.2435 ± 0.0013
122 | AGCGTGAT | 0.25 ± 0.013
123 | GTATTACA | 0.3133 ± 0.0018
124 | CTTTTGTA | 0.151 ± 0.01
125 | AGGGTGCG | -0.107 ± 0.027

Row | Sequence | PBM 8-mer E-score
126 | AGAAACAC | 0.00585 ± 0.032
127 | ACCAACAT | 0.0339 ± 0.18
128 | AACAACAA | 0.243 ± 0.0063
129 | AATTTATA | 0.247 ± 0.059
130 | CTCAAATA | 0.0362 ± 0.0096
131 | ACATACAA | 0.137 ± 0.076
132 | AGTGTGTA | 0.121 ± 0.0059
133 | TAATGGTA | 0.193 ± 0.013
134 | ATCCTCAA | -0.0775 ± 0.063
135 | CATATTAG | 0.121 ± 0.053
136 | AATACAAG | 0.137 ± 0.0018
137 | ACATTAAC | 0.175 ± 0.0064
138 | ACCATGTC | 0.0641 ± 0.067
139 | AATGATGT | 0.0444 ± 0.087
140 | CATAATCA | 0.08 ± 0.021
141 | CACCGCTG | -0.316 ± 0.09
142 | AAAACATA | 0.165 ± 0.084
143 | CACAGGCC | -0.118 ± 0.0028
144 | AGCTCCTA | -0.251 ± 0.015
145 | GATTAACA | 0.156 ± 0.037
146 | GTCTCTGA | -0.161 ± 0.093
147 | ATGCCCAC | 0.164 ± 0.033
148 | CAATAACA | 0.26 ± 0.066
149 | ATGTAGAG | 0.04 ± 0.13
150 | GAAACGGC | 0.0377 ± 0.059

Row | Sequence | PBM 8-mer E-score
151 | ATCATAAG | 0.19 ± 0.028
152 | ACAAGGGT | 0.0627 ± 0.11
153 | ATCATAAA | 0.212 ± 0.046
154 | GCGTGCAA | 0.0854 ± 0.022
155 | CCATGCTC | 0.0121 ± 0.13
156 | CCACATGC | 0.217 ± 0.057
157 | CAAGATAA | 0.253 ± 0.064
158 | CTTTAATA | 0.16 ± 0.04
159 | CAGAGTGA | 0.00192 ± 0.0028
160 | TACAATAA | 0.33 ± 0.008
161 | CTTTATTC | 0.0219 ± 0.12
162 | TGTAGTAA | 0.258 ± 0.033
163 | GTTCAATA | 0.159 ± 0.039
164 | CATTATTC | 0.104 ± 0.032
165 | CCTAGCCG | -0.253 ± 0.052
166 | GTTATAAC | 0.187 ± 0.11
167 | CCATGTAA | 0.0522 ± 0.048
168 | GGGTACAA | 0.0175 ± 0.13
169 | GGCTGACA | -0.104 ± 0.086
170 | ATTACAGG | 0.236 ± 0.066
171 | TAATATAA | 0.232 ± 0.018
172 | ATTGTATG | 0.139 ± 0.039
173 | ATACAACA | 0.254 ± 0.025
174 | AGCAGTAA | -0.0641 ± 0.1
175 | ACCGTCAA | -0.205 ± 0.0036
